An excerpt weighted towards active compounds, which were near 8% of everything screened.
MCF10A rereplic – DNA re-replication induction in MCF 10a cells; Potency, µM (doses to about 46.1 µM), usual class: activators; hit rate 2.9% among 350,000; MCF 10A DNA re-replication, Hoechst nuclear intensity, 48 h; also: nearly all actives have a fitted effect of over 50% in size
HT1080-NT tox – kills 2HG-producing HT-1080-NT fibrosarcoma cells. Potency, µM (doses to about 46.1 µM), hits mostly cytotoxic. HT-1080-NT fibrosarcoma viability, CellTiter-Glo ATP luminescence, 48 h. hit rate 1.6% among 360,000;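 also: NT is the 2HG producing partner of a matched IDH1 knockdown line; nearly all actives have a fitted effect of over 55% in size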
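Compounds were tested in concentration-response format on HT-1080-NT cells for 48 hours at 37 degrees C. Cell viability came from CellTiter-Glo luminescence; curves were classified by r2, response magnitude and activity.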
KB-3-1 tox – KB-3-1 parental cell cytotoxicity; AID 1347075; Potency, µM (doses to about 46.1 µM), actives largely listed as cytotoxic; KB-3-1 viability, CellTiter-Glo ATP luminescence, 72 h; hit rate 1.4% among 400,000; also: nearly all actives have a fitted effect of over 60% in size
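Using CellTiter-Glo luminescence, growth of non-resistant KB-3-1 adenocarcinoma cells is assessed 72 h after pin-tool compound addition at 37 °C. Normalized responses across the concentration series yield fitted curves.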
KB-V1 cytotox – KB-V1 MDR subline cytotoxicity. hit rate 3.4% among 400,000. Potency, µM (highest dose often 46.1 µM), usual class: cytotoxic. KB-V1 MDR cells viability, CellTiter-Glo, 72 h. AID 1347076; also: nearly all actives have a fitted effect of over 60% in size
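Cytotoxicity toward P-gp-expressing KB-V1 cells was determined as loss of CellTiter-Glo luminescence after 72 h at 37 degrees C. Compounds were tested in quantitative HTS format across a concentration range, with curves fitted to normalized data.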
SW480 rerep – inducers of DNA re-replication in SW480 colon cancer cells. AID 624297. Potency, µM (highest dose often 46.1 µM), hits mostly activators. SW480 DNA re-replication, Hoechst DNA content imaging, 48 h. hit rate 1.8% among 340,000; also: nearly all actives have a fitted effect of over 55% in size
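Image-based read-out: total Hoechst fluorescence of nuclei (405 nm excitation, 500-530 nm emission), with hits raising the fraction of high-intensity nuclei. SW480 colon cells incubated 48 hr with compounds at 37 C.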
HT1080 IDH1KD tx – kills HT-1080 cells with IDH1 knockdown; HT-1080 IDH1 knockdown viability, ATP luminescence, 48 h; Potency, µM (top dose mostly 46.1 µM), hits mostly cytotoxic; hit rate 2% among 360,000; AID 686971
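In this qHTS, HT-1080 cells depleted of IDH1 are exposed for 48 h at 37 °C to compound titrations. Toxicity is scored from CellTiter-Glo luminescence, with DMSO as full viability and medium alone as none.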
A number is an active result; n = inactive; u = inconclusive; x = not tested or not shown; [ ] = another dose, or the depositor's remark. Calls follow the shape of the dose curve; as a rule, active = well fitted curve in the direction sought with a large enough effect; inconclusive = small, poorly fitted or top-dose-only effect, or another doubt; inactive = no such curve, though single readings can be large; an effect the other way counts as inactive or inconclusive.

SMILES | MCF10A rereplic | HT1080-NT tox | KB-3-1 tox | KB-V1 cytotox | SW480 rerep | HT1080 IDH1KD tx
NC1=C(Br)C(=O)c2ncccc2C1=O | 0.52µM | 3.3µM | 2.6µM | 3.7µM | 8.2µM | 3.3µM
COC(CNC(=O)C1CCCN1C(=O)OCc1ccccc1)OC (centres undefined) | n | n | n | n | n | n
O=C(O)CSc1cccc[n+]1[O-] | n | n | n | n | n | n
CCOc1ccccc1NC(=S)N(Cc1cc2ccc(C)cc2[nH]c1=O)CC1CCCN1CC (centres undefined) | u | u | 13µM | n | u | n
COc1ccc(S(=O)(=O)N2CCCC2CNC(=O)C(=O)Nc2cccc(F)c2)cc1 (centres undefined) | n | n | n | 4.1µM | n | n
Cc1nc(N2CCN(Cc3ccccc3)CC2)nc2c1C(=O)CCC2 | u | n | u | 18.4µM | n | n
COc1ccc(Cl)cc1NC(=S)NCCc1c[nH]c2ccccc12 | n | u | 21µM | u | u | u
CCCS(=O)(=O)c1c(S(=O)(=O)CCC)c2c(C)cccn2c1C(=O)OC | 21µM | n | n | u | u | n
Cc1ccccc1NC(=O)/C(C#N)=C/c1ccc(Cl)cc1Cl | x | x | n | n | x | x
Cc1nc(-c2ccc(Cl)cc2)sc1CCNC(=O)c1ccco1 | x | x | n | n | x | x
CCCCNc1c(-c2ccc(SC(C)CC)cc2)nc2cnccn12 (centres undefined) | 4.6µM | u | u | n | 18µM | u
CCOC(=O)C1CCCN(C(=O)/C=C/c2ccc(Cl)cc2)C1 (centres undefined) | n | n | n | n | n | n
CCOC(=O)c1cnc2c(ccc3ccccc32)c1Nc1ccccc1O | x | x | n | n | x | x
O=C(CSc1ccc(Cl)cc1)Nc1cccc(-c2nc3ncccc3o2)c1 | n | n | u | 14.6µM | n | n
Cc1nc(-c2ccc(F)cc2)sc1CCNC(=O)c1ccccc1C(F)(F)F | x | x | n | n | x | x
COc1ccc(C(=O)CN2CCN(CCN3C(=O)c4cccc5cccc(c45)C3=O)CC2)cc1 | n | n | n | n | u | n
CCC(C)NC(=O)c1ccc2nc(-c3ccco3)c(-c3ccco3)nc2c1 (centres undefined) | x | x | n | n | x | x
CCOC(=O)Cc1c(C)nc2c(-c3cccc(Br)c3)c[nH]n2c1=O | 7.3µM | u | n | n | 18µM | u
CN1C(=O)N(C)C2(c3ccccc3)NC(=O)NC12c1ccccc1 (centres undefined) | n | n | n | n | n | n
CN(C)c1ccc(/C=C/c2ccc3cc(N(C)C)ccc3n2)cc1 | x | x | n | u | x | x
c1ccc(OCCOCCN2CCN(C(c3ccccc3)c3ccccc3)CC2)cc1 | u | n | u | u | 8.2µM | n
O=C(N/N=C/c1ccccn1)c1cc(-c2cccc3ccccc23)n[nH]1 | u | n | n | n | n | n
OC(c1cccc(CN2CCCCC2)c1)c1ncc(-c2cccc3ccccc23)[nH]1 (centres undefined) | x | 16µM | n | n | x | u
CCOC(=O)c1c(NC(=O)CN2C(=O)NC3(CCCCC3)C2=O)sc(C)c1-c1ccc(C)cc1 | u | n | u | 21µM | x | n
CCc1ccccc1NC(=O)Nc1cc(C(=O)NCc2ccccc2OC)ccc1N1CCCC1 | x | x | n | n | x | x
SMILES | MCF10A rereplic | HT1080-NT tox | KB-3-1 tox | KB-V1 cytotox | SW480 rerep | HT1080 IDH1KD tx
O=C1C=C(C2CCCCC2)C(=O)c2ccccc21 | u | n | n | n | u | n
COc1cc(NC(=O)CCc2c(C)nc3c4c(C)cc(C)nc4nn3c2C)cc(OC)c1 | x | x | n | n | x | x
O=C(NCCc1c[nH]c2ccccc12)C(=O)c1c[nH]c2ccccc12 | n | u | u | n | n | u
CC1(C)NC(=O)N(CC(O)COc2ccc(-c3ccc(C#N)cc3)cc2)C1=O (centres undefined) | n | n | n | 21µM | n | n
Cc1ccc(/C=N/NC(=O)c2cc(C3CC3)nc3ccccc23)o1 | 5.8µM | u | u | u | 21µM | 5.8µM
COc1ccc2oc(-c3ccc(NC(=O)c4ccc(Cl)cc4Cl)cc3)nc2c1 | x | x | n | n | x | x
CSc1ccc(/C=N/n2c(C3CCCCC3)n[nH]c2=S)cc1 | 16µM | u | n | n | u | u
CN(C)C1(CNC(=O)COc2ccc(C(C)(C)C)cc2)CCCCC1 | x | x | n | n | x | x
Cc1ccc(S(=O)(=O)N2CCN(c3nc(C(N)=O)nc4ccccc34)CC2)cc1 | x | n | x | x | x | n
O=C(NC1CCS(=O)(=O)C1)c1cc2c(=O)n3ccccc3nc2n1Cc1ccccc1 (centres undefined) | x | n | n | n | x | n
Cc1ccc(CN2CCCn3nc(C(=O)NCCC(C)C)cc3C2=O)cc1 | x | x | n | n | x | x
CCN(CC)CCn1c(NCc2ccccn2)nc2ccccc21 | n | n | n | n | n | n
CC(C)n1ncc2c(C(=O)Nc3cccc(S(=O)(=O)N(C)C)c3)cc(C3CC3)nc21 | u | n | u | 8.2µM | n | n
COc1ccc(S(=O)(=O)N2CCN(C3Cc4ccccc4C3)CC2)cc1 | n | n | n | 21µM | n | n
CCCNCC1C(Oc2ccc(Cl)cc2Cl)C(=O)N1c1cccc(C)c1C (centres undefined) | u | u | n | u | u | u
CCOc1ccc(-c2cc(NC(=O)c3cccc(Cl)c3)c(C(=O)OC)s2)cc1 | x | x | n | n | x | x
O=C(CN1C(=O)NC2(CCCCC2)C1=O)Nc1cccc2ncccc12 | n | n | n | n | 21µM | n
CCOc1ccccc1C=C1SC(=S)N(CC)C1=O | n | n | n | n | n | n
CC(=O)Nc1ccc(S(=O)(=O)NCc2cccn2Cc2cccc(C)c2)cc1 | x | x | n | n | x | x
COc1ccc(CNC(=O)Nc2ccccc2)cc1 | n | n | n | n | n | n
O=C(Nc1ncnc2c1C(c1ccccc1)c1c(ccc3ccccc13)O2)c1ccccc1 (centres undefined) | u | x | 13µM | u | n[9.22 µM] | x
COc1ccc(NC(=O)c2cnc(SC)nc2)cc1 | u | u | 16.4µM | u | u | u
NC(=O)c1cccc2c1-c1ccccc1/C2=N/NC(N)=S | n | n | n | n | n | n
Cc1ccc(NC(=O)c2ccc3c(O)c(S(=O)(=O)c4ccc(Cl)cc4)c(=O)[nH]c3c2)cc1 | x | x | n | n | x | x
CC(=O)NC1CCCC1C#N (centres undefined) | x | x | u | n | x | x
SMILES | MCF10A rereplic | HT1080-NT tox | KB-3-1 tox | KB-V1 cytotox | SW480 rerep | HT1080 IDH1KD tx
NNC(=O)CCn1c2ccccc2c2ccccc21 | 11.6µM | n | n | n | n | n
O=C(Cn1c(-c2cccs2)cc2cc(Cl)ccc21)N1CCN(c2ccccc2F)CC1 | x | x | n | n | x | x
O=C(NN=C1CCCC1)c1n[nH]c2c1CCC2 | u | 2.59µM | u | u | u | 3.66µM
O=C(Nc1ccccn1)C1CCN(S(=O)(=O)c2ccc3c(c2)OCCCO3)CC1 | n | n | n | n | n | n
c1ccc(C2=Nc3c(ccc4ccccc34)C(c3ccncc3)=NN2)cc1 | n | u | u | u | u | 21µM
CCOC(=O)C1CCN(c2ncnc3c2c(-c2ccccc2)cn3-c2ccccc2)CC1 | u | n | n | n | u | n

Screening results (PubChem)
